# Results published in PubChem BioAssay AID504690 (Sanford-Burnham Center for Chemical Genomics, 2011).
# Hit rate of the full screen: of about 350,000 compounds, about 2,700 (0.77%) were called active. Many of the other results were omitted from the sample, so actives are more common in it than they were. Unmarked numbers belong to inactive results.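 Rule for the calls: active = inhibition reaching at least a set limit at 20 µM in the primary screen (cut at about 59% in these data); inactive = the rest.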
# System: glucose-6-phosphate dehydrogenase-6-phosphogluconolactonase (Plasmodium falciparum 3D7)
# Test: PfG6PD enzyme inhibitors, primary screen, biochemical, fluorescence intensity, uHTS (AID 504690);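 note: 0% = DMSO wells with substrate and 100% = DMSO wells lacking glucose-6-phosphate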
# Conditions: PfGluPho enzyme, NADPH resazurin-diaphorase fluorescence; at 20 µM; stronger effect = higher value
row,SMILES,inhibition
1,C=CC(=O)Nc1ccc(Nc2ccnc(Nc3ccc(N4CCN(C)CC4)cc3)n2)cc1,77.4% (active)
2,CC(C)C(=O)Nc1ccc2c3c(cccc13)CC2,-13.6%
3,O=C(COc1ccccc1)Nc1ccc(C(=O)N2CCCC2)cc1,-12.5%
4,COc1ccc(Cc2n[nH]c(=S)n2NC(=O)Nc2ccc(C)cc2)cc1,15.8%
5,COc1ccc(CCN=C2SCC(=O)N2Cc2ccccc2)cc1OC,-8.19%
6,COc1ccccc1Cn1c(C)nnc1-c1cnn(C)c1N,-9.47%
7,C=CCOc1ccccc1/C=N/NC(=O)Cc1ccccc1,4.68%
8,Cc1ccc(S(=O)(=O)N2CCCCC2)cc1NC(=O)[C@@H]1CCCN1C(=O)c1cccs1,-10%
9,Cn1c(SCC(=O)Nc2ccc(Br)cc2F)nnc1-c1ccco1,-4.98%
10,Cc1cc(C(C)(C)C)cc(C)c1N,12.1%
11,O=C(N/N=C\c1cccc(Br)c1)c1ccccc1-n1cccc1,77.6% (active)
12,CC(Sc1nnc(COc2ccccc2)n1-c1ccccc1)C(=O)O (stereo not drawn),-12.2%
13,COc1cccc(-n2c(=S)sc3c(=O)n(-c4ccccc4C)c(SCC(=O)O)nc32)c1,-2.42%
14,Cc1ccc2nc(-c3cccc(Br)c3)cc(C(=O)Nn3cnnc3)c2c1,59.4% (active)
15,COc1ccc(Cl)cc1C(=O)Nc1ccc(N(C)C(C)=O)cc1,7.67%
16,CCC(C)NCCOCCOc1ccc(Br)cc1C (stereo not drawn),-3.69%
17,CC12CCCCC1=CC(=O)CC2 (stereo not drawn),10.3%
18,COc1cc(C2CC(=O)N3CN(Cc4ccccc4)CSC3=C2C#N)ccc1OCc1ccccc1 (stereo not drawn),61.5% (active)
19,Cc1ccc(S(=O)(=O)N2CCN(C(=O)CSc3cc(C)ccc3C)CC2)c(C)c1,13.7%
20,CCOC(=O)c1c(C)nn(-c2ncccc2NC(=O)CCC(=O)O)c1C,-27.7%
21,CC(=O)c1ccc(NC(=O)C2CCCN2S(=O)(=O)c2cccs2)cc1 (stereo not drawn),14.3%
22,OCC[C@H]1C[C@H](O)[C@@H](O)[C@]2(Cc3ccccc3CO2)O1,0.59%
23,Cc1ccnc(-n2sc3ccccc3c2=O)n1,97% (active)
24,O=C(CCN1CCCCC1)N=Nc1c(O)[nH]c2ccccc12,6.66%

row,SMILES,inhibition
1,Cc1ccc(C=O)c([B-](F)(F)F)c1,-13.1%
2,COc1ccccc1C(=O)Nc1ccccc1C(=O)Nc1ccccc1,8.55%
3,CCOc1c2ccc(C(=O)NC3CCCc4ccccc43)cc2nn1CC (stereo not drawn),0.09%
4,O=C(CN(CC1CCCO1)C(=O)CNS(=O)(=O)c1ccc(F)cc1)NCc1ccco1 (stereo not drawn),9.81%
5,O=C(NN=Cc1ccc2c(c1)CCC2)c1ccccc1O,-13.6%
6,CC(C)(C)c1cc(=O)n2c(nc3ccccc32)[nH]1,12.8%
7,CC1CCN(c2nc3c(c(=O)[nH]c(=O)n3C)n2CCCc2ccccc2)CC1,12.8%
8,Cc1cccc(N2C(=O)N3[C@H](c4ccc(F)cc4)[C@@H]4C(=O)N(C5CCCCC5)C(=O)[C@@H]4[C@]3(Cc3ccccc3)C2=O)c1,-21.6%
9,COc1cccc(-n2c(=S)[nH]c3c(oc4ccccc43)c2=O)c1,23.4%
10,Cc1ccc(NC(=O)Cn2c(C)csc2=O)cc1,3.32%
11,CC1CCCN(S(=O)(=O)c2ccc(N(C(=O)c3cnccn3)C(C(=O)NC3CCCCC3)c3cccs3)cc2)C1 (stereo not drawn),13.2%
12,CCc1ccc2[nH]c(=O)c(Cc3ccccc3)c(O)c2c1,-9.56%
13,O=C(Nc1nc(-c2ccncc2)cs1)C1COc2ccccc2O1 (stereo not drawn),82.1% (active)
14,CCOc1ccccc1Nc1ccc2nonc2c1[N+](=O)[O-],77.2% (active)
15,Cc1nn(-c2ccccc2)c(Cl)c1/C=C/C(=O)c1ccc(O)cc1,-22.8%
16,FC(F)(F)c1ccc2c3n(nc2c1)CCN=C3c1ccc(Cl)cc1,21.6%
17,COc1ccc2c(c1)c(=Cc1ccc(N(C)C)cc1)c1cc(-c3ccccc3)[n+](C)n12,70% (active)
18,COc1ccccc1CCCNC(=O)C1CCC(=O)N(CCN2CCOCC2)C1 (stereo not drawn),-4.18%
19,CCCOC1CCCN(C(=O)c2cc(COc3cncc(Cl)c3)on2)C1 (stereo not drawn),3.11%
20,CC(C)NC(=O)/C(C#N)=C\c1ccc(N(C)C)c(Br)c1,-1.04%
21,O=Cc1cn(-c2ccccc2)nc1-c1ccccn1,-1.58%
22,O=C(Nc1nncs1)c1cccc(S(=O)(=O)N2CCCCC2)c1,-40.8%
23,COc1ccc(Nc2ncc(F)c(N3CCOCC3)n2)cc1,-2.57%
24,CCOC(=O)c1sc(NC(=O)CSc2nc(C)cc(C(F)(F)F)n2)c(C#N)c1C,60.4% (active)

row,SMILES,inhibition
1,CCN(C(=O)CSc1nnc(-c2ccncc2)o1)c1ccccc1,-2.03%
2,O=C(c1cccnc1)N1CCN(S(=O)(=O)c2cccs2)CC1,-17.9%
3,COc1ccc2[nH]c(=O)c(C3c4cc(OC)c(OC)cc4CCN3C(=O)c3ccco3)cc2c1 (stereo not drawn),8.2%
4,C=CCn1c(SCC(N)=O)nnc1-c1cc2c(s1)CCC(CC)C2 (stereo not drawn),2.97%
5,O=C(CNS(=O)(=O)c1ccc(Br)s1)N1CCN(C(=O)c2ccco2)CC1,-12.2%
6,O=C(COc1ccccc1)Nc1ccc(F)cc1,-2.38%
7,O=C(Cc1ccccc1)N/N=C/c1ccc(Cl)cc1Cl,8.79%
8,O=C(COC(=O)/C(=C/c1cccs1)c1cccs1)NCc1ccccc1Cl,-3.87%
9,CCC[C@H]1CCCC/C=C\CCCC(=O)OCCN1C(=O)OC(C)(C)C,-3.27%
10,COc1ccccc1N1CCN(c2nc(C)cc(=O)[nH]2)CC1,15.1%
11,O=C(NC1CCCC1)C(c1ccc(Cl)cc1)N(C(=O)c1csnn1)C1CC1 (stereo not drawn),-0.62%
12,Cc1ccc(-n2nc(C)c(/C=N/NC(=O)c3cccs3)c2Cl)cc1,18.2%
13,N#Cc1cnn2cc(CCN3CCOCC3)c(-c3ccc(F)cc3)nc12,-4.2%
14,c1ccc(-c2cn3c(n2)CCc2ccc4cccnc4c2-3)cc1,107% (active)
15,O=C(NC1=CC(=O)c2ccccc2C1=O)c1ccccc1,80.4% (active)
16,C#CCOCCOCCOCCNc1nc(N2CCN(C(=O)CCCCCCCCCCNC(=O)Cn3cc(CCCCCN)nn3)CC2)nc(N2CCN(C(=O)CCCCCCCCCCNC(=O)[C@H](CO)n3cc(CCCSC)nn3)CC2)n1,60% (active)
17,Cc1ccc(S(=O)(=O)c2cc3c(=O)n4cccc(C)c4nc3n(CCc3ccccc3)c2=N)cc1C,-4.62%
18,FC(F)(F)C1CCCN(c2nsc3ccccc23)C1 (stereo not drawn),110% (active)
19,COC(=O)c1sc(=S)n(-c2ccccc2)c1N,65.1% (active)
20,Cc1cc(C)n2nc(CNS(=O)(=O)c3c(F)c(F)c(F)c(F)c3F)nc2n1,-12.8%
21,O=S(=O)(Nc1cccc(Oc2ccc(Cl)cc2)n1)c1ccc(F)cc1,-6%
22,CC(C)(C)NC(=O)NC(=O)COC(=O)C1c2ccccc2Oc2ccccc21,-18.1%
23,COc1ccc(C(=O)NCc2nnc(SCCOc3ccccc3)n2C)cc1,-13%
24,CCOC(=O)C1CCN(Cc2c(C(=O)N3CCOCC3)nc3c(C)cccn23)CC1,-12.6%

row,SMILES,inhibition
1,Nc1ccc(-c2nnc(-c3ccc(-c4ccccc4)cc3)o2)cc1,64% (active)
2,C=CCc1cccc(/C=N/NC(=O)COc2ccc(-n3cnnn3)cc2)c1O,-10.4%
3,Cc1ccc(OCCNC(=O)CNC(=O)c2ccc(C)c(C)c2)cc1,-19.6%
4,CC(=O)Nc1sc2c(c1C(c1cccc(F)c1)N1CCN(CCO)CC1)CCCC2 (stereo not drawn),7.18%
5,CCCCNC(=O)c1ccccc1NC(=O)C1=C(C)OCCS1,-13.5%
6,COC(=O)c1c(C)[nH]c(C)c1-c1ccc([N+](=O)[O-])cc1,-17.8%
7,Cc1noc(C)c1CSc1nc2cc(S(=O)(=O)N3CCOCC3)ccc2o1,46.6%
8,Cc1ccc(C(=O)/C=C/c2c(C)nn(-c3ccccc3)c2Cl)cc1,71.4% (active)
9,COc1ccc(-c2nnc(-c3ccc4ccccc4c3)o2)cc1,15.1%
10,Cc1ccc(-n2c(C)cc(C(=O)CSc3nnc4ccccn34)c2C)cc1,26.1%
11,NC(=O)c1cc(-c2cccnc2)nc2ccc(Br)cc12,14.2%
12,CN1c2ccc(C=O)c3c(C=O)ccc(c23)N(C)C1(C)C,69.6% (active)
13,Cc1cc(OCC(=O)Nc2nccs2)c2c(C)c(C)c(=O)oc2c1,0.15%
14,Cn1c(-c2ccc(F)cc2)cc2onc(-c3ccccc3Cl)c2c1=O,4.14%
15,OC(CNC1CCCC1)COc1ccc(F)cc1 (stereo not drawn),11.3%
16,COc1cccc(C(=O)Nc2ccc3nc4n(c(=O)c3c2)CCCCC4)c1,20%
17,COc1ccc2cc1Oc1ccc(cc1)C[C@H]1c3cc(c(OC)cc3CCN1C)Oc1c(O)c(OC)cc3c1[C@H](C2)N(C)CC3,10.2%
18,Nc1ccccc1SC(C[N+](=O)[O-])c1ccccc1 (stereo not drawn),79.5% (active)
19,COc1cc2c(C(=O)N(C)c3cc(Cl)ccc3OC)cn(C)c(=O)c2cc1OC,-11.9%
20,CNN/C(N=Cc1ccc([N+](=O)[O-])s1)=N\S(=O)(=O)c1cc(C)c(Cl)cc1SCc1ccccc1,5.23%
21,CCn1nc(C(=O)NNS(=O)(=O)c2cc(/C=C/C(=O)O)cc(OC)c2OC)c2ccccc2c1=O,11.8%
